In PubChem BioAssay (Tox21):
Results filed as inconclusive are left out. A call without a number means that no potency is given here. The source made the active and inactive calls. Calls follow the shape of the dose curve; as a rule, active = well fitted cell-killing curve with a large enough effect in the repeat runs; inconclusive = weak or mixed curves, or effect the other way; inactive = flat fitted curve, though single readings scatter.

test: cAMP Responsive Elements (CRE) small molecule antagonists, cell-based qHTS assay: qHTS cell viability counter screen (AID 2060913); conditions: CRE-bla HEK293T viability, CellTiter-Glo luminescence, 5 h; series mostly up to 92.4 µM; also: nearly all actives have a fitted effect of over 40% in size
From the text: U.S. Tox21 Program National Center for Advancing Translational Sciences [NCATS] Division of Preclinical Innovation [DPI] U.S. Environmental Protection Agency [EPA] National Institutes of Environmental Health Sciences [NIEHS] National Toxicology Program [NTP] U.S. Food and Drug Administration [FDA] Tox21 Assay Overview: CREB (cyclic-AMP Responsive Element Binding Protein) is a cellular transcription factor. It binds to certain DNA sequences called cAMP Responsive Elements (CRE) and regulates the transcription of the genes. […] This cell line can be used to find agonists/antagonists of the cyclic AMP signaling pathway. The activation of the report gene under culture conditions can be detected by fluorescence intensity. This cell line has been used to screen the Tox21 10K compound library to identify agonists that induce oxidative stress. The cytotoxicity of the Tox21 compound library against the CRE-bla cell line was tested in parallel by measuring the cell viability using CellTiter-Glo assay (Promega, Madison, WI) in the same wells.
Tox21 Assay Protocol Summary: CRE-bla Hek 293T cells were suspended in assay medium (DMEM containing 10% dialyzed FBS, 0.1 mM NEAA, 1 mM sodium pyruvate and 25 mM HEPES) and dispensed at 2,000 cells/4 uL /well into 1536-well black wall/clear bottom plates using a Multidrop Combi (ThermoFisher Scientific, Waltham, MA) dispenser. After the assay plates were incubated at 37 C/5% CO2 for 18 hrs, 23 nL of compounds dissolved in DMSO, positive controls or DMSO only was transferred to the assay plate by a pintool workstation (Kalypsys, San Diego, CA), followed by addition of 1 uL of 1.25uM NKH477 (0.25 uM as final concentration) in assay medium using a Flying Reagent Dispenser (Aurora Discovery, San Diego, CA). The plates were incubated at 37 C and 5% CO2 for 3 hrs. Then 1 uL of LiveBLAzer B/G FRET substrate (Invitrogen, Carlsbad, CA) was added to each well using Bioraptr Flying Reagent Dispenser (FRD, Aurora Discovery, San Diego, CA). The plates were incubated at room temperature for 2 h, then fluorescence intensities were measured using an Envision plate reader (PerkinElmer, Shelton, CT) at Excitation 405nm, Emission 460nm and 530nm. The % activity was determined from the ratio of 460nm/530nm. For cell viability readout that measures cytotoxicity, 4 uL /well of CellTiter-Glo reagent was added into the assay plates using Bioraptr FRD. After 30 min incubation at room temperature, the luminescence intensity in the assay plates was measured using a ViewLux (PerkinElmer, Shelton, CT) plate reader.

Row | SMILES | Potency
1 | CN1[C@@H]2CC[C@H]1CC(OC(=O)c1c[nH]c3ccccc13)C2 (stereo not given in full) | inactive
2 | CCCC(=O)OC[C@@H](OC(=O)CCC)[C@@H](OC(=O)CCC)[C@H](Cn1c2nc(=O)[nH]c(=O)c-2nc2cc(C)c(C)cc21)OC(=O)CCC | inactive
3 | CCCCCCCCCCC[C@@H](C[C@@H]1OC(=O)[C@H]1CCCCCC)OC(=O)[C@H](CC(C)C)NC=O | inactive
4 | CCCCOC(=O)CO | inactive
5 | CCCCCCCCCCCCCc1ccccc1 | inactive
6 | C=C[Si](OCCOC)(OCCOC)OCCOC | inactive
7 | C=C(C)C(=O)OCCC[Si](OC)(OC)OC | inactive
8 | COc1ccccc1OCCNCC(O)COc1cccc2[nH]c3ccccc3c12 (stereo not given) | inactive
9 | Cc1c(C(=O)O)cccc1[N+](=O)[O-] | inactive
10 | CN1CCCCC1CCN1c2ccccc2Sc2ccc(S(C)=O)cc21 (stereo not given) | inactive
11 | COc1cc2c(cc1OC)CN(C(=O)[C@H](C)N[C@@H](CCc1ccccc1)C(=O)O)[C@H](C(=O)O)C2 | inactive
12 | CCCCc1ccc2c(n1)[C@@H](c1ccc(OC)cc1C[C@H](C)C(=O)O)[C@H](C(=O)O)[C@H]2c1ccc2c(c1)OCO2 | inactive
13 | c1ccc(C[n+]2cccc3ccccc32)cc1 | inactive
14 | CC(=O)Oc1cccc(O)c1 | inactive
15 | C=C(C)C(=O)OCCCCCCCCCCCCC | inactive
16 | CC(C)(C)C1CCCCC1O (stereo not given) | inactive
17 | CN(C)CCCO[C@@H]1[C@H]2OC(C)(C)O[C@H]2O[C@@H]1C(O)CO (stereo not given in full) | inactive
18 | CCN1CC(CCN2CCOCC2)C(c2ccccc2)(c2ccccc2)C1=O (stereo not given) | inactive
19 | CCCCC/C=C/C=C/C=O | inactive
20 | CC(C)(C)C(=O)OCOC(=O)[C@@H]1N2C(=O)[C@@H](NC(=O)[C@H](N)c3ccccc3)[C@H]2SC1(C)C | inactive

Row | SMILES | Potency
21 | CCCCCCCCCCCC(=O)OCC(O)CO (stereo not given) | inactive
22 | CCN(CC)CCNC(=O)c1ccc(N)cc1 | inactive
23 | Cc1cccc(Nc2ccccc2)c1 | inactive
24 | CC(C)(O)C#CC(C)(C)O | inactive
25 | C[C@@H]1C[C@H]2[C@@H]3C[C@H](F)C4=CC(=O)C(Cl)=C[C@]4(C)[C@@]3(F)[C@@H](O)C[C@]2(C)[C@@]1(O)C(=O)CO | inactive
26 | CCOB(OCC)OCC | inactive
27 | O=C(CCCCC(=O)Nc1c(I)cc(I)c(C(=O)O)c1I)Nc1c(I)cc(I)c(C(=O)O)c1I | inactive
28 | CC(=O)N1CCN(c2ccc(O)cc2)CC1 | inactive
29 | Cc1ccc(C(C)(C)O)cc1 | inactive
30 | Nc1ccccc1S(=O)(=O)c1ccccc1 | inactive
31 | O=C1Cc2ccccc2N1c1c(Cl)cccc1Cl | inactive
32 | O=C1CCCN1C1CCCCC1 | inactive
33 | CCn1cc(C(=O)O)c(=O)c2cc3c(cc21)OCO3 | inactive
34 | NC(=O)c1ccccc1[N+](=O)[O-] | inactive
35 | c1ccc([C@H]2CN3CCSC3=N2)cc1 | inactive
36 | O=S(=O)(O)c1cc(S(=O)(=O)O)c2c(N=Nc3ccccc3)c(O)ccc2c1 | inactive
37 | Cc1c(C(=O)c2c[nH]n(C)c2=O)ccc(S(C)(=O)=O)c1C1=NOCC1 | inactive
38 | CCCCCCCCCOC(=O)CCCCC(=O)OCCCCCCC | inactive
39 | NS(=O)(=O)c1cc2c(cc1Cl)NC(CSCc1ccccc1)=NS2(=O)=O | inactive
40 | CC(=O)OCC1=C(C(=O)O)N2C(=O)[C@@H](NC(=O)Cc3cccs3)[C@H]2SC1 | inactive
